Test results published in PMC5540273 (PLoS ONE, 2017).

Experiments:
Conditions in all cases: concentration: 1 μM, replicates: in singlicate; n = 1
MTOR = tested on: MTOR
MUSK = tested on: MUSK
MYLK2 = tested on: MYLK2
MYLK4 = tested on: MYLK4
MYLK = tested on: MYLK
MYO3A = tested on: MYO3A
MYO3B = tested on: MYO3B
NDR1 = tested on: T1, NDR1
T1 construct: gene STK38

NDR2 = tested on: NDR2
NEK10 = tested on: NEK10
NEK11 = tested on: NEK11
NEK1 = tested on: NEK1
NEK2 = tested on: NEK2
NEK3 = tested on: NEK3
NEK4 = tested on: NEK4
NEK5 = tested on: NEK5
NEK6 = tested on: NEK6
NEK7 = tested on: NEK7
NEK9 = tested on: NEK9
NIK = tested on: T2, NIK
T2 construct: gene MAP3K14
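Further: KINOMEscan kinase panel screen.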

SMILES | %Inh (MTOR) [%] | %Inh (MUSK) [%] | %Inh (MYLK2) [%] | %Inh (MYLK4) [%] | %Inh (MYLK) [%] | %Inh (MYO3A) [%] | %Inh (MYO3B) [%] | %Inh (NDR1) [%] | %Inh (NDR2) [%] | %Inh (NEK10) [%] | %Inh (NEK11) [%] | %Inh (NEK1) [%] | %Inh (NEK2) [%] | %Inh (NEK3) [%] | %Inh (NEK4) [%] | %Inh (NEK5) [%] | %Inh (NEK6) [%] | %Inh (NEK7) [%] | %Inh (NEK9) [%] | %Inh (NIK) [%]
Nc1ncnc2scc(-c3ccc(NC(=O)Cc4cc(F)ccc4F)cc3)c12.O=C(O)C(F)(F)F [SB-731254-M] | 0 | 2 | 38 | 72 | 8 | 29 | 0 | 12 | 25 | 0 | 36 | 20 | 24 | 35 | 16 | 47 | 3 | 0 | 20 | 0
COc1cccc(C2=C(Nc3cccc(O)c3)C(=O)NC2=O)c1 [SB-390771] | 38 | 0 | 0 | 6 | 27 | 17 | 0 | 18 | 0 | 67 | 0 | 0 | 0 | 19 | 2 | 2 | 0 | 7 | 15 | 7
CCn1cnc2c(NCc3ccccc3)ncnc21 [SKF-96418] | 37 | 0 | 0 | 6 | 0 | 0 | 0 | 30 | 14 | 14 | 0 | 0 | 0 | 24 | 0 | 0 | 0 | 0 | 0 | 32
Cc1ccc(NC(=O)c2cccc(N3CCCCC3)c2)cc1-c1ccc(C(=O)NCC2CC2)cc1 [GSK1917008] | 14 | 1 | 9 | 9 | 17 | 0 | 12 | 0 | 0 | 0 | 0 | 27 | 16 | 11 | 23 | 12 | 0 | 13 | 35 | 68
Cc1nn2c(=O)cc(N3CCO[C@H](C)C3)nc2n1Cc1cccc(Cl)c1Cl [GSK2373693] | 61 | 14 | 6 | 2 | 0 | 0 | 0 | 0 | 0 | 0 | 0 | 0 | 18 | 0 | 0 | 75 | 0 | 0 | 0 | 21
O=C(O)C(F)(F)F.O=c1[nH]ccc2nc(N[C@@H]3CCNC3)nc(Nc3cc(Cl)cc(Cl)c3)c12 [GSK2188764] | 9 | 3 | 50 | 36 | 92.4 | 59 | 0 | 82 | 68 | 81 | 0 | 28 | 23 | 23 | 17 | 14 | 0 | 13 | 25 | 64
CCNC(=O)/C=C/c1n[nH]c2cc(Sc3ccccc3C(=O)NC)ccc12 | 14 | 32 | 3 | 20 | 11 | 8 | 0 | 25 | 18 | 24 | 0 | 0 | 0 | 26 | 0 | 5 | 38 | 0 | 0 | 0
O=C(Nc1n[nH]c2nc(-c3ccccc3O)ccc12)C1CC1 [SB-711880] | 16 | 0 | 85 | 0 | 28 | 36 | 1 | 6 | 0 | 0 | 0 | 0 | 0 | 18 | 0 | 0 | 0 | 3 | 6 | 18
CN(C)CCOc1ccc(-c2cc(-c3ccc(Cl)c(O)c3)c(-c3ccncc3)[nH]2)cc1.Cl.Cl [SB-684387] | 19 | 0 | 28 | 9 | 18 | 39 | 13 | 35 | 42 | 0 | 38 | 9 | 14 | 2 | 0 | 22 | 0 | 0 | 17 | 0
CN(c1ccc(NC(=O)Nc2cccc(Cl)c2)cc1)c1ccnc(N)n1.Cl [GW830707] | 13 | 72 | 0 | 6 | 0 | 3 | 36 | 10 | 25 | 1 | 28 | 0 | 16 | 0 | 0 | 7 | 14 | 0 | 3 | 9
Nc1cccc(-c2ccc3c(N)n[nH]c3c2)c1 [GSK2193613] | 13 | 20 | 92.3 | 96.9 | 40 | 45 | 0 | 27 | 13 | 10 | 17 | 11 | 11 | 0 | 0 | 6 | 0 | 0 | 8 | 6
COc1ccc(NC(=O)c2ccoc2)cc1-c1ccc(C(=O)NCC2CC2)cc1 [GW810437] | 36 | 0 | 0 | 0 | 0 | 7 | 21 | 32 | 16 | 16 | 0 | 0 | 0 | 37 | 0 | 0 | 0 | 0 | 7 | 40
COc1cc(Nc2nccc(N3CCC(NC(=O)Nc4ccc5c(c4)OCO5)C3)n2)cc(OC)c1OC (centres unmarked) [GSK1379766] | 26 | 19 | 10 | 1 | 21 | 18 | 0 | 0 | 9 | 34 | 0 | 46 | 20 | 45 | 26 | 100 | 18 | 29 | 21 | 20
COc1cc(Nc2ccnc3cc(-c4ccncc4)ccc23)cc(OC)c1OC.Cl [GW494610] | 20 | 10 | 13 | 0 | 84 | 19 | 6 | 17 | 0 | 0 | 8 | 0 | 0 | 0 | 0 | 5 | 1 | 0 | 4 | 0
COc1cccc(NC(=O)NCCNc2ccnc(Nc3ccc(F)cc3)n2)c1 [GSK1379879] | 32 | 5 | 0 | 0 | 16 | 22 | 0 | 18 | 0 | 0 | 0 | 0 | 0 | 9 | 0 | 11 | 0 | 0 | 0 | 27
Nc1ncc(-c2cn[nH]c2)c2scc(-c3ccc4c(c3)CCN4C(=O)Cc3ccccc3)c12 [GSK2593067] | 4 | 64 | 69 | 17 | 4 | 6 | 0 | 0 | 0 | 22 | 87 | 7 | 85 | 0 | 11 | 21 | 3 | 0 | 0 | 3
Cl.N#CCc1ccc(Nc2nccc(Nc3ccc(Oc4ccccc4)cc3)n2)cc1 [GW639905] | 24 | 14 | 1 | 9 | 0 | 0 | 3 | 0 | 0 | 8 | 0 | 0 | 5 | 0 | 16 | 24 | 0 | 0 | 0 | 0

SMILES | %Inh (MTOR) [%] | %Inh (MUSK) [%] | %Inh (MYLK2) [%] | %Inh (MYLK4) [%] | %Inh (MYLK) [%] | %Inh (MYO3A) [%] | %Inh (MYO3B) [%] | %Inh (NDR1) [%] | %Inh (NDR2) [%] | %Inh (NEK10) [%] | %Inh (NEK11) [%] | %Inh (NEK1) [%] | %Inh (NEK2) [%] | %Inh (NEK3) [%] | %Inh (NEK4) [%] | %Inh (NEK5) [%] | %Inh (NEK6) [%] | %Inh (NEK7) [%] | %Inh (NEK9) [%] | %Inh (NIK) [%]
N#Cc1cnc2cc(-c3cnc(CNCCN4CCOCC4)s3)ccc2c1Nc1ccc(Oc2ccccc2)cc1 [GW664114] | 12 | 3 | 0 | 13 | 6 | 55 | 48 | 14 | 0 | 4 | 25 | 0 | 82 | 20 | 1 | 0 | 0 | 0 | 17 | 0
Cl.Cl.NCC(NC(=O)c1cc(-c2cccnc2)c(-c2ccnc3[nH]ccc23)s1)c1ccccc1 (centres unmarked) [GSK1323434] | 10 | 18 | 15 | 98.2 | 23 | 39 | 0 | 67 | 13 | 79 | 15 | 13 | 1 | 18 | 24 | 13 | 4 | 0 | 11 | 35
Nc1ncc(-c2ccc3nccc(-c4ccncc4)c3c2)cc1S(=O)(=O)N1CCCCC1 [GSK1693850] | 100 | 0 | 0 | 10 | 22 | 22 | 0 | 30 | 2 | 54 | 0 | 2 | 8 | 4 | 0 | 18 | 0 | 0 | 15 | 11
CCOc1nccc(-c2c(-c3ccc(F)cc3)ncn2C2CCNCC2)n1 [SB-249175] | 0 | 0 | 0 | 19 | 31 | 90 | 0 | 6 | 12 | 27 | 50 | 9 | 0 | 13 | 0 | 31 | 4 | 10 | 7 | 5
CC(C)NCC(Cc1ccccc1)NC(=O)c1cc(Br)c(-c2ccnc3[nH]ccc23)s1.Cl.Cl (centres unmarked) [GSK1383281] | 6 | 0 | 1 | 79 | 56 | 19 | 0 | 90.3 | 65 | 2 | 0 | 91.9 | 13 | 16 | 0 | 68 | 0 | 0 | 0 | 0
Fc1cc(Cl)ccc1Nc1ccnc2cc(-c3ccc(CN4CCSCC4)o3)ccc12 [GW560106] | 6 | 0 | 13 | 0 | 38 | 38 | 0 | 12 | 31 | 15 | 22 | 0 | 1 | 5 | 0 | 9 | 0 | 0 | 5 | 28
CCNc1nccc(-c2c(-c3ccc(F)cc3)ncn2C2CCN(C)CC2)n1 | 0 | 97.7 | 0 | 0 | 0 | 5 | 0 | 3 | 5 | 0 | 0 | 1 | 0 | 0 | 0 | 5 | 0 | 1 | 0 | 0
Cc1ccc(NC(=O)c2ccc(Cl)c(Cl)c2)cc1-c1ccc(C(=O)Nc2ccncc2)cc1 [GSK1398460] | 0 | 6 | 0 | 5 | 27 | 0 | 0 | 14 | 0 | 0 | 0 | 16 | 2 | 16 | 0 | 0 | 0 | 0 | 7 | 0
CSc1ccc(NC2=C(c3ccc(Cl)cc3)C(=O)NC2=O)cc1 [SB-317658] | 0 | 34 | 10 | 24 | 0 | 18 | 20 | 9 | 9 | 14 | 28 | 4 | 0 | 0 | 0 | 29 | 33 | 0 | 1 | 21
Cn1cc(-c2cnc(N)c3c(-c4ccc5c(c4)CCN5C(=O)Cc4ccccc4)csc23)cn1 [GSK2593074] | 0 | 24 | 55 | 0 | 4 | 0 | 45 | 10 | 2 | 22 | 47 | 0 | 28 | 1 | 0 | 5 | 0 | 0 | 0 | 0
CN(C)c1ncnc2nc[nH]c12 [SKF-31736] | 54 | 14 | 0 | 30 | 0 | 0 | 0 | 35 | 24 | 21 | 0 | 0 | 0 | 41 | 0 | 12 | 0 | 0 | 0 | 51
N#CC1(c2cccc(C(=O)Nc3cccc(Oc4ccc5nc(NC(=O)C6CC6)sc5n4)c3)c2)CC1 | 3 | 0 | 0 | 0 | 23 | 0 | 0 | 18 | 0 | 0 | 0 | 40 | 0 | 30 | 0 | 0 | 0 | 0 | 0 | 0
Cl.Cl.NC(CNC(=O)c1cc(Br)c(-c2ccnc3[nH]ccc23)s1)c1ccccc1 (centres unmarked) [GSK1322949] | 26 | 22 | 27 | 97.2 | 62 | 34 | 0 | 96.4 | 95.5 | 1 | 0 | 54 | 0 | 5 | 0 | 16 | 0 | 0 | 23 | 11
CNc1nccc(-c2ccc3c(N)n[nH]c3c2)n1 [GSK2206003] | 11 | 3 | 60 | 97.1 | 68 | 53 | 0 | 24 | 9 | 29 | 0 | 4 | 2 | 2 | 0 | 14 | 0 | 0 | 9 | 33
O=C(Nc1n[nH]c2cc(-c3cccs3)ccc12)C1CC1 [SB-731284] | 42 | 0 | 87 | 24 | 52 | 0 | 0 | 27 | 0 | 27 | 18 | 0 | 0 | 20 | 39 | 0 | 0 | 0 | 0 | 14
COc1cccc2c(-c3ccncc3)c(-c3ccc(F)cc3)nn12 [GW468513] | 20 | 21 | 0 | 0 | 12 | 4 | 0 | 8 | 0 | 0 | 0 | 0 | 0 | 0 | 4 | 7 | 0 | 0 | 0 | 0
CN(c1ccc(F)c(NC(=O)c2cccc(OC(C)(C)C#N)c2Cl)c1)c1ccc2nc(NC(=O)C3CC3)sc2n1 | 0 | 0 | 0 | 0 | 30 | 0 | 0 | 0 | 29 | 0 | 0 | 3 | 0 | 7 | 1 | 0 | 0 | 8 | 5 | 0
